Measurements published in PubChem BioAssay AID720708 (National Center for Advancing Translational Sciences (NCATS), 2013).
About 660 (0.18%) of roughly 360,000 compounds were called active. Where a call stands in place of a potency, no number is given. Roughly 2% stayed inconclusive and do not appear here. The call rests on the fitted dose curve; in most records, active means well fitted inhibition curve with a large enough effect; inconclusive means small, poorly fitted or top-dose-only effect; inactive means no such curve, though single readings can be large or run the other way. For the sample, actives were picked, then their nearest neighbours and some compounds at random.

What follows are molecules tested against Rap guanine nucleotide exchange factor 4 (Homo sapiens) (UniProt Q8WZA2) (assay: qHTS for Antagonist of cAMP-regulated guanine nucleotide exchange factor 2 (EPAC2): primary screen). Settings: EPAC2 GEF exchange of Rap1B-BODIPY-GDP, fluorescence; series mostly up to 114 µM.
Excerpt: In multi-cellular eukaryotic organisms, the effects of cAMP are transduced by two ubiquitously-expressed intracellular cAMP receptors, the classic protein kinase A/cAMP-dependent protein kinase (PKA/cAPK) and the more recently discovered exchange protein directly activated by cAMP/cAMP-regulated guanine nucleotide exchange factor (EPAC/cAMP-GEF). Both PKA and EPAC are ubiquitously expressed in all tissues, and an increase in intracellular cAMP levels will lead to the activation of both PKA and EPAC. Therefore, careful dissections of the individual role and relative contribution of EPAC and PKA within the overall cAMP signaling in various model systems are critical for further elucidating the mechanism of cAMP signaling. To date no EPAC-specific antagonists and agonist, as well as isoform-specific agonists have been reported, and developing EPAC-specific pharmacological probes to determine the physiological functions that EPAC play in the overall cAMP-mediated signaling remains a major challenge within the research field. Furthermore, identified regulators of EPAC may lead to new mechanism-based therapeutic strategies specifically targeting the EPAC / cAMP-signaling components as EPAC has been implicated to play important roles in major human pathological conditions such as diabetes, heart disease, and cancer.
This qHTS will be used to screen the Molecular Libraries Small Molecule Repository (MLSMR) as a concentration-titration series using the NCGC unique quantitative screening (qHTS) platform to find inhibitors for EPAC2. In addition, this assay will also be used as a counterscreen for the EPAC1 qHTS. This fluorescent based assay is developed and validated for EPAC2 that measures exchange using EPAC effector Rap1 complex with BODIPY-GDP, a GDP analog with a tethered fluorophores. Inhibitors are identified by monitoring the change in fluorescence signal as the exchanged free BODIPY-GDP has a reduced fluorescence compared to Rap1-bound BODIPY-GDP. Decrease in signal (inhibition) is the desired outcome for the EPAC2 antagonist while no activity in this assay is desired for the EPAC1 antagonist counterscreen.
NIH Chemical Genomics Center [NCGC]
NIH Molecular Libraries Probe Centers Network [MLPCN]
Assay Submitter (PI): Xiaodong Cheng, The University of Texas, Medical Branch
Briefly, three uL of reagents (100 nM EPAC2, 250 nM RAP1B-BODIPY-GDP, 50 uM GDP) were dispensed into a 1536-well Greiner black solid-bottom medium binding assay plate. Controls and test compounds (23 nL) were transferred to the plate via a Kalypsys pin tool equipped with a 1536-pin array. The plates were centrifuged at 1,000 rpm for 15 seconds followed by 5 minute incubation at room temperature. The assay plates were read at 5 minute intervals for 30 minutes in the ViewLux plate reader using 480nm excitation and 540nm emission filters. The results were normalized to the agonist positive control ATA and DMSO.
Further: nearly all actives have a fitted effect of over 45% in size.
Potency means the concentration at half of the fitted maximal effect.

Rap guanine nucleotide exchange factor 4 (Homo sapiens), sequence (Q8WZA2 whole entry, looked up): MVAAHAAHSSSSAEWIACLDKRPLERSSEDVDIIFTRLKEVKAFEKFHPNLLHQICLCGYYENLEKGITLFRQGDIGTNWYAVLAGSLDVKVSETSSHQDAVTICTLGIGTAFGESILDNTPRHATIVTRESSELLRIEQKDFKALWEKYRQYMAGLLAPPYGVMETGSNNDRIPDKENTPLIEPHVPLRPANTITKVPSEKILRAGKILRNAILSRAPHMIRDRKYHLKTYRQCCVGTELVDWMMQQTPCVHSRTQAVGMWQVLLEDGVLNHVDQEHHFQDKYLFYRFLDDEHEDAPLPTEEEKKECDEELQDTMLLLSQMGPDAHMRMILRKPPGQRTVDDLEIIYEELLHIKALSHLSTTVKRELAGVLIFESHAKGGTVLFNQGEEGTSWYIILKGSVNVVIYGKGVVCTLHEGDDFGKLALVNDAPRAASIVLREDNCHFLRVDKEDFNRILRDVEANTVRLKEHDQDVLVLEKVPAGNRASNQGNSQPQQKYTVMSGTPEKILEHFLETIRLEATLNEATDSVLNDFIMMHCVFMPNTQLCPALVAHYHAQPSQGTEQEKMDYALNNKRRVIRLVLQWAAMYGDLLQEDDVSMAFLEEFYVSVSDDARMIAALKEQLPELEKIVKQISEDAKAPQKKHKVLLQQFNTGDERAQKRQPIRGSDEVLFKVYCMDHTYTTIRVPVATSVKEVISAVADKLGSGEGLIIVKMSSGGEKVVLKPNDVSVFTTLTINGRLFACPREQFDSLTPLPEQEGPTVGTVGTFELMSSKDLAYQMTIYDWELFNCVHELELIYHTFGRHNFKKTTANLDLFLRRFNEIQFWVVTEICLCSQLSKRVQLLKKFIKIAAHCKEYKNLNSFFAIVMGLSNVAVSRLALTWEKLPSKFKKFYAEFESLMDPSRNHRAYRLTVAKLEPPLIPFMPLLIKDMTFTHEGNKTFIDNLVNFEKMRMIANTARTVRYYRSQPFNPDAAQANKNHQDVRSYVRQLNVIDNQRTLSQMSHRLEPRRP

**Q.** For `CC1=CC(=Cc2sc3ccccc3[n+]2C)C=C(C)O1`, which Potency is on record?
**A.** Its Potency is “inactive”.

**Q.** How did the Potency turn out when `Cn1c(O)c(C(=Nc2ccc(F)cc2)c2ccccc2)c(=O)n(C)c1=O` was run?
**A.** Its Potency is “inactive”.

**Q.** `CC(=O)N(C1=NCCCS1)c1ccccc1F` was tested. Which Potency did it give?
**A.** The Potency was “inactive”.

**Q.** Which Potency does the source give for `CN(c1ccccc1)c1ccc([N+](=O)[O-])c2nonc12` here?
**A.** The Potency was “inactive”.

**Q.** `ClC(Cl)(Cl)c1ccccc1` was tested. Which Potency did it give?
**A.** Its Potency is “inactive”.

**Q.** Which Potency does the source give for `O=C(CN1CCCCC1)Nc1ccc(Br)cc1C(=O)c1ccccc1Cl` here?
**A.** Its Potency is “inactive”.

**Q.** `COC(=O)C1=C(c2cc3ccccc3s2)C[C@@H]2CC[C@H]1N2C(=O)NCc1cccc2ccccc12` was tested. Which Potency did it give?
**A.** Its Potency is “inactive”.

**Q.** For `CCOP(=O)(OCC)C(NC(=O)c1ccc(OC)cc1)C(Cl)(Cl)Cl` (stereo not given), which Potency is on record?
**A.** Its Potency is “inactive”.

**Q.** For `O=C(OCCN1CCOCC1)C1(c2ccccc2)CCCC1`, which Potency is on record?
**A.** The Potency was “inactive”.

**Q.** `CCOC(=O)[C@]12Cc3ccccc3[C@H]1N(C1CCCCC1)C(=O)c1cc(OC)ccc12` was tested. Which Potency did it give?
**A.** Its Potency is 3.16 µM (active).

**Q.** `Cc1ccc(-n2c(O)c(C=NCC3CCCO3)c(=O)[nH]c2=O)c(C)c1` (stereo not given) was tested. Which Potency did it give?
**A.** Its Potency is “inactive”.

**Q.** `CCCC[N+]1(C)C2CC(OC(=O)C(CO)c3ccccc3)CC1C1OC12` (stereo not given) was tested. Which Potency did it give?
**A.** Its Potency is “inactive”.

**Q.** For `CCOP(=O)(OCC)C(Cc1ccccc1)N=C(c1ccccc1)c1ccccc1` (stereo not given), which Potency is on record?
**A.** Its Potency is 35.5 µM (active).

**Q.** With `COC(=O)N1C(c2ccccc2)C1c1ccccc1` (stereo not given) as the molecule, how does the Potency read?
**A.** The Potency was 31.6 µM (active).

**Q.** With `CC(c1ccccc1)(c1ccccc1)c1ccncc1` as the molecule, how does the Potency read?
**A.** Its Potency is 35.5 µM (active).

**Q.** `Oc1cc2c(cc1CN1CCN(c3ccccc3)CC1)OCO2` was tested. Which Potency did it give?
**A.** Its Potency is “inactive”.

**Q.** How did the Potency turn out when `C[C@]12CC[C@H](O)C[C@H]1CC[C@@H]1C2CC[C@]2(C)[C@@H](C3=CC(=O)OC3)[C@@H](O)C[C@]12O` (stereo not given in full) was run?
**A.** Its Potency is “inactive”.

**Q.** `CCOP(=O)(OCC)C(NC(=O)c1ccc(C)cc1)C(Cl)(Cl)Cl` (stereo not given) was tested. Which Potency did it give?
**A.** The Potency was “inactive”.

**Q.** For `COC(=O)C(c1ccccc1)N1CCCCCC1` (stereo not given), which Potency is on record?
**A.** The Potency was “inactive”.

**Q.** For `O=C(NC(c1ccc(Cl)cc1)P(=O)(Oc1ccccc1)Oc1ccccc1)OCc1ccccc1` (stereo not given), which Potency is on record?
**A.** Its Potency is “inactive”.
